# According to ChEMBL document CHEMBL1157539, “Thousands of chemical starting points for antimalarial lead identification” (Nature, 2010):
# Test system: Plasmodium falciparum
# Test: GSK_TCMDC: Inhibition of Plasmodium falciparum Dd2 in whole red blood cells, using parasite LDH activity as an index of growth. Test compounds present at 2uM
# Type: functional
row,Structure (SMILES),Inhibition [%]
1,CCOc1cc(C(=O)N[C@@H](Cc2ccccc2)[C@H](O)CNCc2cccc(OC)c2)cc(N2CCCCS2(=O)=O)c1.Cl,94
2,Cc1cccc2nc(-c3ccc(-c4cccc(NC(=O)c5cncn5C)c4)cc3)[nH]c12,1
3,c1cncc(Oc2ccc(Nc3ccnc4cc(-c5cccc(CN6CCCCC6)c5)ccc34)cc2)c1,100

# Test system: HepG2
# Test: GSK_TCMDC: Percent inhibition of human HepG2 cell line. Test compounds present at 10uM.
# Type: functional
row,Structure (SMILES),Inhibition [%]
1,O=C(N[C@@H](Cc1ccccc1)C(=O)NC1CCCCCC1)c1ccc(O)c(-c2ccc(Cl)c(Cl)c2)c1,0
2,Cc1ccc(Oc2c(-c3ccccc3CN3CCCC3CN(C)C)cnn(C)c2=O)cn1.O=C(O)C(F)(F)F (stereo not drawn),0
3,Cc1nc(-c2ccc(-c3ccc(C(=O)Nc4ccc(I)c(OCC5CCCN5C)c4)cc3)c(C)c2)no1.Cl (stereo not drawn),100
4,O=C(Cc1c[nH]cn1)Nc1cccc(-c2ccc(-c3nc4cc(F)ccc4[nH]3)s2)c1,4
5,CCCCCN1CCC(NS(=O)(=O)c2cccc(C(=O)Nc3ccc(Cl)cc3)c2)CC1.O=C(O)C(F)(F)F,24
6,Cc1ccc2cc(NC(=O)c3cccc(C(=O)Nc4ccc5nc(C)ccc5c4)n3)ccc2n1,21
7,CCn1c(-c2nonc2N)nc2c(-c3cccc(NC(=O)Nc4ccc(Cl)cc4)c3)ncc(OCCCN)c21.O=C(O)C(F)(F)F,26
8,CCCCOc1ccccc1C(=O)NCc1csc(-c2ccccc2)n1,17
9,CN(C)CCOc1ccc(N2CCN(CCCCNC(=O)c3ccc(NC(=O)c4ccc(Cl)cc4)cc3)CC2)cc1,13
10,COc1c(Br)cc(Br)cc1C(C)=O,3
